Data reported in the supplement of paper PMC10849652.
About 8,800 targets were measured; listed, in parts, are those with a hit and a random draw of the rest. About 0.5% of all pairs of compound and target were hits. Values without a mark were called inactive.

Key:
Experiment in all cases: log2 fold change, soluble protein after heating vs DMSO (PISA); higher = thermal stabilisation; K562 lysate, 10 uM; active = over 0.2 and 3.5 SD of the protein, either way, in both replicates (recomputed)
lapatinib = compound: CS(=O)(=O)CCNCc1ccc(-c2ccc3ncnc(Nc4ccc(OCc5cccc(F)c5)c(Cl)c4)c3c2)o1 [lapatinib]
Outline: (§1)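 K562 pellets were dounce-homogenised in PBS pH 7.4 with 1 mM MgCl2, and the crude extract at 1 mg/mL protein was treated with 10 μM compound for 30 min. Aliquots were heated for 3 min across 48°C-58°C, pooled, and brought to 0.5% NP-40 at 4°C; soluble protein was the supernatant after 21,000xg for 90 min. Soluble protein was quantified by TMTpro 16plex LC-MS/MS with channel sums equalised, and reported as log2 fold change in thermal stability against DMSO controls, with values from duplicates.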

pictilisib = compound: CS(=O)(=O)N1CCN(Cc2cc3nc(-c4cccc5[nH]ncc45)nc(N4CCOCC4)c3s2)CC1 [pictilisib]
Outline: as §1

crizotinib = compound: C[C@@H](Oc1cc(-c2cnn(C3CCNCC3)c2)cnc1N)c1c(Cl)ccc(F)c1Cl [crizotinib]
Outline: as §1

[1] = compound: C[C@H](C1=CC=C(C=C1)C(=O)NC2=C3C=CNC3=NC=C2)N
Outline: as §1

duvelisib = compound: C[C@H](Nc1ncnc2nc[nH]c12)c1cc2cccc(Cl)c2c(=O)n1-c1ccccc1 [duvelisib]
Outline: as §1

gandotinib = compound: Cc1cc(Nc2cc(CN3CCOCC3)c3nc(C)c(Cc4ccc(Cl)cc4F)n3n2)n[nH]1 [gandotinib]
Outline: as §1

tozasertib = compound: Cc1cc(Nc2cc(N3CCN(C)CC3)nc(Sc3ccc(NC(=O)C4CC4)cc3)n2)n[nH]1 [tozasertib]
Outline: as §1

doramapimod = compound: Cc1ccc(-n2nc(C(C)(C)C)cc2NC(=O)Nc2ccc(OCCN3CCOCC3)c3ccccc23)cc1 [doramapimod]
Outline: as §1

bafetinib = compound: Cc1ccc(NC(=O)c2ccc(CN3CC[C@H](N(C)C)C3)c(C(F)(F)F)c2)cc1Nc1nccc(-c2cncnc2)n1 [bafetinib]
Outline: as §1

[2] = compound: Cc1cccc(CC(=O)N2CCc3c2ccc(-c2cn(C)c4ncnc(N)c24)c3F)n1
Outline: as §1

nilotinib = compound: Cc1cn(-c2cc(NC(=O)c3ccc(C)c(Nc4nccc(-c5cccnc5)n4)c3)cc(C(F)(F)F)c2)cn1 [nilotinib]
Outline: as §1

[3] = compound: Cc1nc(Nc2n[nH]c3c2CN(C(=O)N[C@H](CN(C)C)c2ccccc2)C3(C)C)c2sccc2n1
Outline: as §1

dasatinib = compound: Cc1nc(Nc2ncc(C(=O)Nc3c(C)cccc3Cl)s2)cc(N2CCN(CCO)CC2)n1 [dasatinib]
Outline: as §1

[4] = compound: Cc1ncc(-c2ccnc(Nc3ccc(S(C)(=O)=O)cc3)n2)n1C(C)C
Outline: as §1

[5] = compound: Cn1cc(-c2ccc3c(c2)CCN3C(=O)Cc2cccc(C(F)(F)F)c2)c2c(N)ncnc21
Outline: as §1

quisinostat = compound: Cn1cc(CNCC2CCN(c3ncc(C(=O)NO)cn3)CC2)c2ccccc21 [quisinostat]
Outline: as §1

tipifarnib = compound: Cn1cncc1[C@@](N)(c1ccc(Cl)cc1)c1ccc2c(c1)c(-c1cccc(Cl)c1)cc(=O)n2C [tipifarnib]
Outline: as §1

[6] = compound: NC(=O)Nc1cc(-c2cccc(F)c2)sc1C(=O)N[C@H]1CCCNC1
Outline: as §1

[7] = compound: NC(=O)c1cnc(N[C@@H]2CCCC[C@@H]2N)nc1Nc1cccc(-n2nccn2)c1
Outline: as §1

[8] = compound: NC1(c2ccc(-c3nc4ccn5c(=O)[nH]nc5c4cc3-c3ccccc3)cc2)CCC1
Outline: as §1

Sequence of UniProt O75528 (O75528 whole entry, looked up): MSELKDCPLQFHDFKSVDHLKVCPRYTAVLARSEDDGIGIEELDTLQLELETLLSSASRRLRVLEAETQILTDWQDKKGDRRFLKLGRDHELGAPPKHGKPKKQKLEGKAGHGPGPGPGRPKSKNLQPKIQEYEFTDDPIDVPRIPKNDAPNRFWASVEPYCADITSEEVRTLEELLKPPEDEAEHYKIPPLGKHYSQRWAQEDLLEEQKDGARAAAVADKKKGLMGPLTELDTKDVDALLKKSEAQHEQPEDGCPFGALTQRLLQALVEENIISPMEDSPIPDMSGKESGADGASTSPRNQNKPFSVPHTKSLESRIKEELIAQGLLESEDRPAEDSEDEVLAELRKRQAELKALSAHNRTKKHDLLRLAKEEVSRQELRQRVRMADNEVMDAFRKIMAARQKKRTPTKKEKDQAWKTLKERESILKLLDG
Sequence of UniProt O15198 (O15198 whole entry, looked up): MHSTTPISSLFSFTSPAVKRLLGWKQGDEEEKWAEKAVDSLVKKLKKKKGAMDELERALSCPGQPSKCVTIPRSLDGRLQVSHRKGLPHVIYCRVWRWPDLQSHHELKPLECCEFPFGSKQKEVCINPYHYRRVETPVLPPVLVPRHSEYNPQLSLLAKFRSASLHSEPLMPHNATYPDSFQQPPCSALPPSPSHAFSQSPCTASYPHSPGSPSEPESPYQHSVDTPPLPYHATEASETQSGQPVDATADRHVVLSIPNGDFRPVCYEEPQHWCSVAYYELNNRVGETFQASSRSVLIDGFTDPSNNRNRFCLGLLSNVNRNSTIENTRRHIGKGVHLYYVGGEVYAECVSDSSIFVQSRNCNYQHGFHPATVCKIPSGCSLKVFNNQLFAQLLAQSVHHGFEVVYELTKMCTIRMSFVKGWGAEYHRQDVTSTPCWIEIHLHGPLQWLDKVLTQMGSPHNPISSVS
Sequence of UniProt Q92844 (Q92844 whole entry, looked up): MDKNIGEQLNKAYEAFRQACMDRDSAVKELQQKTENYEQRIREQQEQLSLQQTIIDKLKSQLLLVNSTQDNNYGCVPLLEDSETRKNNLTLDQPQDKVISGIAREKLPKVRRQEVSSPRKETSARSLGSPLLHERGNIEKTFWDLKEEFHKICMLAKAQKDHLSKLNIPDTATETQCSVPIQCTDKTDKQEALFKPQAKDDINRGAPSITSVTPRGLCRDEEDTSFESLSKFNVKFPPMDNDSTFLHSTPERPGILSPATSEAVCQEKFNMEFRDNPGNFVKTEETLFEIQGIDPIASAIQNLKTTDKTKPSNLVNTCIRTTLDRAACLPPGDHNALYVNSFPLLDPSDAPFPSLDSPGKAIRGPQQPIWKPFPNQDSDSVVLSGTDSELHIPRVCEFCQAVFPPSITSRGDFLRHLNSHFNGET
Sequence of UniProt O95793 (O95793 whole entry, looked up): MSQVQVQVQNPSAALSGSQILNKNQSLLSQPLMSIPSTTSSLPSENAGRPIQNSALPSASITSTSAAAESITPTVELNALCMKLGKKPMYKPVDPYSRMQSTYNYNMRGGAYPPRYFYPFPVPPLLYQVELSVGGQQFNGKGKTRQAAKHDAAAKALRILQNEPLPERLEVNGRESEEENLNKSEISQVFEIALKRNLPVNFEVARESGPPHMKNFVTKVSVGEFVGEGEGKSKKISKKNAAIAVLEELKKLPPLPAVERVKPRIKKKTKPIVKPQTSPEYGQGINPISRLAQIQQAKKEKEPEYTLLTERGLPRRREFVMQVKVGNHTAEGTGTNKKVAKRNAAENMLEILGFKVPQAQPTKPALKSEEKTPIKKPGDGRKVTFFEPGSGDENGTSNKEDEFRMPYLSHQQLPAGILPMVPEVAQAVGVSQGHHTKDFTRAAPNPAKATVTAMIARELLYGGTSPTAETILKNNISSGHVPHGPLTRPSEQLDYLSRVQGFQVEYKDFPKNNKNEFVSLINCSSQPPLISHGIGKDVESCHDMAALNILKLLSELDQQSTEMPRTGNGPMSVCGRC
Sequence of UniProt Q8WVK7 (Q8WVK7 whole entry, looked up): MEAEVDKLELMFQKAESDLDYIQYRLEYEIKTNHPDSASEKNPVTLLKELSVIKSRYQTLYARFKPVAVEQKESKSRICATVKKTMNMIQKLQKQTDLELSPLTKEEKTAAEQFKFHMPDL
Sequence of UniProt P62306 (P62306 whole entry, looked up): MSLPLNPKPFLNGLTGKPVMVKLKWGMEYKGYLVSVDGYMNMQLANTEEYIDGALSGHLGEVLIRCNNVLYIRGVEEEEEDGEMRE
Sequence of UniProt Q9UMZ2 (Q9UMZ2 whole entry, looked up): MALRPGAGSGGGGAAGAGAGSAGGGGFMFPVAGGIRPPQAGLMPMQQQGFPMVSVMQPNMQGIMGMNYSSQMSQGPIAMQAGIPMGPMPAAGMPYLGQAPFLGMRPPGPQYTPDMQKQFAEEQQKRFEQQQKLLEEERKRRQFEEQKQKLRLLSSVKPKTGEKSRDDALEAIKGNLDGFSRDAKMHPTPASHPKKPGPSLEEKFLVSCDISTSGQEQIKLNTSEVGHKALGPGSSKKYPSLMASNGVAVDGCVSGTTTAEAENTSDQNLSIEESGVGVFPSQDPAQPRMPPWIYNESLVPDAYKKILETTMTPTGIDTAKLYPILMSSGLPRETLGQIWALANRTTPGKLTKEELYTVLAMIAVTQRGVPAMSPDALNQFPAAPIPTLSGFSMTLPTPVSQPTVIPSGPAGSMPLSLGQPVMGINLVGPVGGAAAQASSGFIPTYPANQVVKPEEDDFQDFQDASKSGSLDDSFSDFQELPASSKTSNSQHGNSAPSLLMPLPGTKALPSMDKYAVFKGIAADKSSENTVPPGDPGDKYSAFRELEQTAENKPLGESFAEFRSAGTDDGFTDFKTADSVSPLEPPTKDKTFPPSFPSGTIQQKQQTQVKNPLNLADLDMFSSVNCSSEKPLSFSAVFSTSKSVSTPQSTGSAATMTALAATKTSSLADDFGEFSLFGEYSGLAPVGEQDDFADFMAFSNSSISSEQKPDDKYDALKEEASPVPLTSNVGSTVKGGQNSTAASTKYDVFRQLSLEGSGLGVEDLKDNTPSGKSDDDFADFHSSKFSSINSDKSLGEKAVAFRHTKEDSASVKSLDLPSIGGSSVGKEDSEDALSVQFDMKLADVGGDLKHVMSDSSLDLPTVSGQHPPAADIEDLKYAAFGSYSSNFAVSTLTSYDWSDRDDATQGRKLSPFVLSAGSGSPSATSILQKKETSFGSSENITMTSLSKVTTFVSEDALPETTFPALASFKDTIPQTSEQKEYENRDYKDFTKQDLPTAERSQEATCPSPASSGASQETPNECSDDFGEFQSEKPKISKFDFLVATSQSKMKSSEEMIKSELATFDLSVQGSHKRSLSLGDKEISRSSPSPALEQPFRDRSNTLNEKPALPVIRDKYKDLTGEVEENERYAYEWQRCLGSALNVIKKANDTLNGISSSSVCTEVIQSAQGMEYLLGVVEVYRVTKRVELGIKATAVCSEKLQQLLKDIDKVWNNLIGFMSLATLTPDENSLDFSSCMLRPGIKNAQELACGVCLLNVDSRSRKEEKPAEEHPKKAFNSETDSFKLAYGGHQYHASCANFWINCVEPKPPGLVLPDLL
Sequence of UniProt P49281 (P49281 whole entry, looked up): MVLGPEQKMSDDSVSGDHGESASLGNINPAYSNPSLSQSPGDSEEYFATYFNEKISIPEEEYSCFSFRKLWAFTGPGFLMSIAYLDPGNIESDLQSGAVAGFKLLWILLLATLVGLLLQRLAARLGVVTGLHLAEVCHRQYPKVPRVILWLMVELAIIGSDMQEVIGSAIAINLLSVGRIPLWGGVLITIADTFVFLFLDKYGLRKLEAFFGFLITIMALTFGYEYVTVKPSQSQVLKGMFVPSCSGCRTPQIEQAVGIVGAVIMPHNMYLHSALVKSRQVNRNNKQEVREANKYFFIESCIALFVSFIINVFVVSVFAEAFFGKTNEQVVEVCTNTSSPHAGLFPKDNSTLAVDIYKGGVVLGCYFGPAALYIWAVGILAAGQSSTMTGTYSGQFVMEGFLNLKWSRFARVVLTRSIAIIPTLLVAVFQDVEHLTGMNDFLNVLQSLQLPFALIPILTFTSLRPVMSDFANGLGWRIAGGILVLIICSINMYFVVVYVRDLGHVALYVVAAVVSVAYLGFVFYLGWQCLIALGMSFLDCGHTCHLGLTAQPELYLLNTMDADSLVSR

Target	log2 fold change (lapatinib)	log2 fold change (pictilisib)	log2 fold change (crizotinib)	log2 fold change [1]	log2 fold change (duvelisib)	log2 fold change (gandotinib)	log2 fold change (tozasertib)	log2 fold change (doramapimod)	log2 fold change (bafetinib)	log2 fold change [2]	log2 fold change (nilotinib)	log2 fold change [3]	log2 fold change (dasatinib)	log2 fold change [4]	log2 fold change [5]	log2 fold change (quisinostat)	log2 fold change (tipifarnib)	log2 fold change [6]	log2 fold change [7]	log2 fold change [8]
STAU1 (UniProt O95793)	-0.018	0.03	0.005	0.27 (active)	0.019	-0.086	0.014	0.056	-0.089	-0.062	-0.008	-0.024	-0.004	-0.002	0.007	0.003	-0.009	0.037	0.001	0.005
SMAD9 (UniProt O15198)	-0.056	-0.036	-0.027	-0.047	0.091	0.077	0.091	0.024	0.014	-0.019	0.066	0.054	0.062	-0.028	-0.038	-0.036	-0.021	0.016	0.02	-0.065
SLC11A2 isoform 3 (UniProt P49281)	0	-0.014	-0.004	-0.052	-0.025	0.033	-0.08	-0.018	0.035	0.036	-0.099	-0.108	0.07	0.03	-0.048	-0.112	-0.089	0.055	-0.042	0.111
TADA3 (UniProt O75528)	-0.005	0.009	0.017	-0.09	-0.002	0.143	0.066	0.006	-0.051	0.087	-0.022	-0.036	-0.014	-0.023	0.019	-0.037	-0.035	0.006	0.024	-0.044
SKA2 (UniProt Q8WVK7)	0.005	-0.004	0.027	0.048	-0.004	-0.029	0.048	-0.09	-0.017	0.009	-0.062	0.015	0.005	0.005	0.026	0.122	-0.052	-0.022	0.004	-0.023
TANK (UniProt Q92844)	0.038	-0.03	0.27	0.021	-0.026	0.141	0.108	-0.038	0.023	-0.162	-0.067	0.461 (active)	0.069	0.04	0.088	-0.053	-0.071	0.161	0.042	0.01
SNRPF (UniProt P62306)	0.021	-0.029	-0.077	-0.237	0.076	0.21	-0.016	0.026	0.05	0.218	-0.044	0.063	0.005	0.013	-0.156	-0.276	-0.037	0	-0.044	0.013
SYNRG (UniProt Q9UMZ2)	0.022	-0.016	0.016	0.043	-0.041	-0.037	0.024	-0.023	-0.032	-0.044	-0.007	0.012	0.009	0.036	0.001	0.021	-0.025	0.018	0.026	-0.079
